Anthrax LF inh2: Bacillus anthracis LF protease inhibitors, primary screen, biochemical, multiplex microsphere, MLPCN library. Lethal factor (Bacillus anthracis), P15917. multiplex microsphere protease cleavage assay. inhibition, % at 10 µM. hit rate 0.12% among 360,000; further: plate controls were buffer without enzyme for full effect and enzyme alone for no effect
Target sequence (P15917 whole entry, looked up): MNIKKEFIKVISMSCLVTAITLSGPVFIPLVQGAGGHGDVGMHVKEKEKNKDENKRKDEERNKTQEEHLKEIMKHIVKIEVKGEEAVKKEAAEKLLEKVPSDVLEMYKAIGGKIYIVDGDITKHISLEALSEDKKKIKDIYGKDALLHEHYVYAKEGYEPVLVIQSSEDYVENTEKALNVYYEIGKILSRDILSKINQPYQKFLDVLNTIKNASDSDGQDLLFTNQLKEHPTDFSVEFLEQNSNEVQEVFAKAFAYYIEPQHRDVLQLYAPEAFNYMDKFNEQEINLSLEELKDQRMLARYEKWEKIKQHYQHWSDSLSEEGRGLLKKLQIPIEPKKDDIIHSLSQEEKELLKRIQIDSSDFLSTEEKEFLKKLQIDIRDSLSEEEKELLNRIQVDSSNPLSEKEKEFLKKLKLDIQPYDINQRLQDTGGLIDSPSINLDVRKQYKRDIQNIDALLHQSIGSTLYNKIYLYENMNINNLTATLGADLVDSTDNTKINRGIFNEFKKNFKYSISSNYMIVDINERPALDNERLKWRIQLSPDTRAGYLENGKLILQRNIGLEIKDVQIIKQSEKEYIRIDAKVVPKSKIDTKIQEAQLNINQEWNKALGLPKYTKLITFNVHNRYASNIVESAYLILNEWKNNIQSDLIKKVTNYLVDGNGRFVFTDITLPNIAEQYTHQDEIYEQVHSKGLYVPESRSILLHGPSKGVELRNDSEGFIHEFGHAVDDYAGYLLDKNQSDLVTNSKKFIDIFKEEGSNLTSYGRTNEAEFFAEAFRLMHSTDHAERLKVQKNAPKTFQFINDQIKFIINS
Bead autofluor: counter-screen for toxin protease inhibitors: compound fluorescence; fluorescence intensity (test concentration not listed); hit rate 3.1% among 360,000; AID 624483; compound autofluorescence counterscreen, microsphere flow cytometry; active compounds read high; in the data active means fluorescence intensity above about 16000; inconclusive means no clear call, values can overlap the other calls
BoNT A protease: BoNT/A light chain protease inhibitors, primary screen, biochemical, flow cytometry, MLPCN library; Botulinum neurotoxin type A light chain protease (Clostridium botulinum A str. ATCC 3502); multiplex microsphere protease substrate cleavage; inhibition, % at 10 µM; hit rate 0.17% among 360,000; AID 588499, 2011; further: plate controls were buffer without enzyme for full effect and enzyme alone for no effect
BoNT F protease: BoNT/F light chain protease inhibitors, primary screen, biochemical, flow cytometry, MLPCN library | Botulinum neurotoxin type F light chain protease (Clostridium botulinum) | Multiplex microsphere protease cleavage assay | inhibition, % at 10 µM | hit rate 0.22% among 360,000 | AID 588497, 2011; in the data active means inhibition above about 35%, passing the limit was not always enough; inconclusive means no clear call, values can overlap the other calls; further: plate controls were buffer without enzyme for full effect and enzyme alone for no effect
Starred values were filed as active, the others as inactive; ? = inconclusive; ! = not active in a repeat. An excerpt weighted towards active compounds, which were near 3.5% of everything screened. Unless noted, no stated cut-off is given here; in the data, active means inhibition above about 30%; inconclusive means no clear call, values can overlap the other calls; inactive means below that.

SMILES	Anthrax LF inh2	Bead autofluor	BoNT A protease	BoNT F protease
COc1ccc(CCNC(=O)CCC(=O)Nc2ccc3nc(N4CCN(C)CC4)cc(C)c3c2)cc1OC	-4	3954	0	2
O=C(c1ccccc1)c1c[nH]c(C(=O)NCCCN2CCOCC2)c1	-1	22011*	?	0
O=C(CSc1ncccc1-c1nc2ccccc2[nH]1)N1CCN(c2ccccc2F)CC1	-4	17934*	5	4
CCc1noc(C)c1C(=O)OCC(=O)c1ccccc1OC	1	6210	0	5
O=C(Cc1ccsc1)NNC(=O)c1ccccc1Cl	-16	?	2	?
COc1ccccc1NC(=O)c1csc2c1CCCC2	-4	19509*	?	1
COc1ccc(N(C)S(=O)(=O)c2c(C)[nH]c(=O)[nH]c2=O)c(OC)c1	-3	23317*	0	-2
CC(=O)Nc1ccc(S(=O)(=O)N2CCN=C2SCc2ccccc2C)cc1	-2	4552	4	8
COc1ccc(-c2cc(-c3c(O)c(OC)c4occc4c3OC)[nH]n2)cc1	-7	21696*	?	-5
CCOC(=O)c1cnc(-n2nc(C)cc2C)nc1N(CC)CC	-12	18780*	?	2
COC(=O)COC(=O)CC(CC(N)=O)c1ccccc1 (centres undefined)	-1	22984*	1	1
COC(=O)c1ccc(C(=O)OC)c(NC(=S)N2CCCC(CO)C2)c1 (centres undefined)	-1	4215	0	-1
CCNc1nc(N)nc(Oc2ccc(OCCOc3ccccc3)nn2)n1	-4	17908*	-5	-12
Cc1ccc(NCc2n[nH]c(=S)n2-c2cccc(Cl)c2)cc1	-2	5122	0	0
CCn1c2ccccc2c2nc3ccccc3nc21	-5	8426	18	0
CCOc1cc2[nH]c(=O)n(CCCCC(=O)N3CCCCCC3)c(=O)c2cc1OCC	-5	9452	0	13
Cc1ccc(NC(=O)Cn2cnc([N+](=O)[O-])c2)cc1C	2	3717	-1	3
CCNC(=O)C1(C)CCCN(C(=O)c2ccc(F)c(C)c2)C1 (centres undefined)	-5	3668	0	9
CC1=NC(=O)C(N=Nc2cccc(O)c2)N1c1ccccc1 (centres undefined)	-9	16879*	-4	-6
CCOc1ccc(NC(=O)CSc2nnc(CCNC(=O)c3ccc(OC)cc3)n2C)cc1	2	16470*	?	0
O=C(Nn1c(O)c(C=C2N=c3ccccc3=N2)sc1=S)c1ccccc1Cl	65*	5061	61*	55*
CN1C/C(=C\c2ccc(N3CCOCC3)cc2)C(=O)/C(=C/c2ccc(N3CCOCC3)cc2)C1	33*	9043	34*	7
COc1ccc(S(=O)(=O)N(CCc2ccccc2)CC(=O)NCCCO)cc1	-1	9981	-2	-18

Assay outcomes from PubChem BioAssay.
